Reference: the supplement of paper PMC13380429

Test system: Vero E6 infected with SARS-CoV-2
Test: inhibition of SARS-CoV-2 cytopathic effect; higher = more antiviral protection, active = above 15
Conditions: 48 h

Measured: inhibition of SARS-CoV-2 cytopathic effect

S=C(NCCc1ccccn1)Nc1ccc(Br)cn1 [trovirdine]
inactive: 1 nM 2% | 8.33 nM 2.79% | 100 nM 2.61% | 833.33 nM 1.44% | 10000 nM 0.69%

Cc1cc(Cn2cnc3c2C[C@@H](C(=O)O)N(C(=O)C(c2ccccc2)c2ccccc2)C3)ccc1N(C)C
inactive: 1 nM -2.45% | 8.33 nM -1.75% | 100 nM -3.61% | 833.33 nM -1.45% | 10000 nM 0.19%

CC(C(=O)O)c1cccc(C(=O)c2ccccc2)c1 (stereo not given) [ketoprofen]
inactive: 1 nM -0.91% | 8.33 nM -0.62% | 100 nM -0.91% | 833.33 nM -0.03% | 10000 nM -0.97%

C=C1CC[C@@H]2[C@](C)(CO)[C@H](O)CC[C@@]2(C)[C@@H]1C/C=C1/C(=O)OC[C@H]1O [andrographolide]
active: 10000 nM 32.5%
inactive: 1 nM -3.07% | 8.33 nM -2.2% | 100 nM -0.1% | 833.33 nM 8.92%

C/C(=C\c1csc(C)n1)[C@@H]1C[C@@H]2O[C@]2(C)CCC[C@H](C)[C@H](O)[C@@H](C)C(=O)C(C)(C)[C@@H](O)CC(=O)N1 [ixabepilone]
inactive: 1 nM -3.63% | 8.33 nM 0.38% | 100 nM -5.48% | 833.33 nM -6.58% | 10000 nM -2.57%

CC(N)Cc1c[nH]c2ccc(OCc3cccs3)cc12 (stereo not given)
inactive: 1 nM 0.71% | 8.33 nM -0.24% | 100 nM 0.67% | 833.33 nM -1.65% | 10000 nM -3.56%

Cc1cccc(NC(=O)c2ccc(C(F)(F)F)cc2C(=O)O)n1
inactive: 1 nM 0.74% | 8.33 nM 0.28% | 100 nM 1.41% | 833.33 nM 0.88% | 10000 nM 2.54%

CN1C(=O)CC[C@H]1c1cccnc1 [cotinine]
inactive: 1 nM -0.33% | 8.33 nM -1.5% | 100 nM -0.09% | 833.33 nM 0.39% | 10000 nM 0.17%

CC(C)(Cc1c[nH]c2ccc(Cl)cc12)NCCOc1ccccc1OCC1CC1
inactive: 1 nM 0.45% | 8.33 nM -0.91% | 100 nM 0.78% | 833.33 nM -2.24% | 10000 nM -19.4%

COc1cc(C)nc(-n2nc(C)cc2OC)n1 [epirizole]
inactive: 1 nM 1.56% | 8.33 nM 3.82% | 100 nM -0.67% | 833.33 nM 0.65% | 10000 nM -2.64%

O=C1NC(=O)[C@@]2(CCOc3ccc(F)cc32)N1 [sorbinil]
inactive: 1 nM -0.44% | 8.33 nM -2.13% | 100 nM -2.63% | 833.33 nM -0.6% | 10000 nM -0.07%

CC1(c2ccccc2)OC(C(=O)O)=CC1=O (stereo not given) [acifran]
inactive: 1 nM 0.88% | 8.33 nM 4.17% | 100 nM 2.12% | 833.33 nM -3.24% | 10000 nM 2.64%

C=CCN1C[C@H](C)N([C@H](c2ccc(C(=O)N(CC)CC)cc2)c2cccc(OC)c2)C[C@H]1C
inactive: 1 nM -0.66% | 8.33 nM 1.28% | 100 nM 1.71% | 833.33 nM -0.17% | 10000 nM -1.85%

CC#CCn1c(N2CCC[C@@H](N)C2)nc2c1c(=O)n(Cc1nc(C)c3ccccc3n1)c(=O)n2C [linagliptin]
inactive: 1 nM 0.74% | 8.33 nM -3.62% | 100 nM -0.93% | 833.33 nM -3.72% | 10000 nM -11.3%

CCCCCCCCCCCCCCCC(=O)OC(CC(=O)[O-])C[N+](C)(C)C (stereo not given) [palmitoylcarnitine]
inactive: 1 nM 0.08% | 8.33 nM 0.65% | 100 nM 0.35% | 833.33 nM -1.19% | 10000 nM -9.18%

COc1cc(C(=S)N2CCOCC2)ccc1O [vanitiolide]
inactive: 1 nM -0.99% | 8.33 nM -1.31% | 100 nM -0.6% | 833.33 nM 2.4% | 10000 nM -0.14%

COC[C@H](C)Oc1cc(O[C@@H](C)Cc2ccccc2)cc(C(=O)Nc2ccc(C(=O)O)cn2)c1
inactive: 1 nM -1.62% | 8.33 nM 2.26% | 100 nM 1.23% | 833.33 nM -0.06% | 10000 nM 0.06%

COc1cc2c(NC3CCN(C4CCCCC4)CC3)nc(N3CCCN(C(C)C)CC3)nc2cc1OCCCN1CCCCC1
inactive: 1 nM -0.42% | 8.33 nM 1.56% | 100 nM 0.26% | 833.33 nM -2.24% | 10000 nM 15%
